# A selection: hits, their analogues and other compounds. The true share with any hit is near 5.8%.
# KB-V1 cytotox: KB-V1 MDR subline cytotoxicity | KB-V1 MDR cells viability, CellTiter-Glo, 72 h | Potency, µM (titrated, usually from 46.1 µM), usual class: cytotoxic | hit rate 3.4% among 400,000; also: % is scaled to controls: 0 for no effect and ±100 for the full control effect; nearly all actives have a fitted effect of over 60% in size
#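 Following 72 h at 37 degrees C with compound, KB-V1 cell viability was read by CellTiter-Glo luminescence, medium being phenol-red-free DMEM plus 10% FBS; concentration-response parameters came from normalized, curve-fitted qHTS data.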
# KB-3-1 tox: kills parental KB-3-1 adenocarcinoma cells; KB-3-1 viability, CellTiter-Glo ATP luminescence, 72 h; Potency, µM (doses to about 46.1 µM), actives largely listed as cytotoxic; hit rate 1.4% among 400,000; also: % is scaled to controls: 0 for no effect and ±100 for the full control effect; nearly all actives have a fitted effect of over 60% in size
#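 Parental KB-3-1 adenocarcinoma cells in phenol-red-free DMEM with 10% FBS were pin-treated with compounds at several concentrations, incubated 72 h at 37 °C, and viability read by CellTiter-Glo luminescence; concentration-effect curves were fitted after normalization.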
# MCF10A rerep: DNA re-replication induction in MCF 10a cells. MCF 10A DNA re-replication, Hoechst nuclear intensity, 48 h. hit rate 2.9% among 350,000. Potency, µM (highest dose often 46.1 µM), for the others: at the top dose activity, positive = re-replication, hits mostly activators; also: % of control where 0% means no effect; nearly all actives have a fitted effect of over 50% in size
# PINK1 modulator: PINK1 expression modulation; hit rate 0.2% among 410,000; Potency, µM (top dose mostly 76.6 µM), for inactives: at the top dose activation (PINK1 increase), most hits filed as activators; AID 624263; PINK1 immunofluorescence, high-content cytometry, 24 h; active = well fitted activation curve with a large enough effect; inconclusive = small, poorly fitted or top-dose-only effect; cell line not stated here; also: % of control where 0% means no effect; nearly all actives have a fitted effect of over 65% in size
#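 Compound titrations (5 concentrations, 24 h) on a stable cell line; DMSO and CCCP controls. Endpoint: fixed-cell PINK1 immunofluorescence with mitochondrial, cell and nuclear markers, scanned by microplate cytometer.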
# SW480 rerep: DNA re-replication induction in SW480 cells | hit rate 1.8% among 340,000 | SW480 DNA re-replication, Hoechst DNA content imaging, 48 h | Potency, µM (highest dose often 46.1 µM), without a hit: at the top dose re-replication activation, most hits filed as activators; also: % of control where 0% means no effect; nearly all actives have a fitted effect of over 55% in size
#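 DNA re-replication was detected as more nuclei of elevated Hoechst intensity after 48 hr exposure to compound (23 nL pinned per well of 250 cells).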
# 12-LOX inh: ALOX12 (human) lipoxygenase inhibition; Potency, µM (titrated, usually from 108 µM), for the others: at the top dose activity change, negative = inhibition, most hits filed as inhibitors; hit rate 1.1% among 580,000; P18054; purified 12hLO, xylenol orange hydroperoxide absorbance; also: % is scaled to controls: 0 for no effect and ±100 for the full control effect
# Target sequence (P18054 whole entry, looked up): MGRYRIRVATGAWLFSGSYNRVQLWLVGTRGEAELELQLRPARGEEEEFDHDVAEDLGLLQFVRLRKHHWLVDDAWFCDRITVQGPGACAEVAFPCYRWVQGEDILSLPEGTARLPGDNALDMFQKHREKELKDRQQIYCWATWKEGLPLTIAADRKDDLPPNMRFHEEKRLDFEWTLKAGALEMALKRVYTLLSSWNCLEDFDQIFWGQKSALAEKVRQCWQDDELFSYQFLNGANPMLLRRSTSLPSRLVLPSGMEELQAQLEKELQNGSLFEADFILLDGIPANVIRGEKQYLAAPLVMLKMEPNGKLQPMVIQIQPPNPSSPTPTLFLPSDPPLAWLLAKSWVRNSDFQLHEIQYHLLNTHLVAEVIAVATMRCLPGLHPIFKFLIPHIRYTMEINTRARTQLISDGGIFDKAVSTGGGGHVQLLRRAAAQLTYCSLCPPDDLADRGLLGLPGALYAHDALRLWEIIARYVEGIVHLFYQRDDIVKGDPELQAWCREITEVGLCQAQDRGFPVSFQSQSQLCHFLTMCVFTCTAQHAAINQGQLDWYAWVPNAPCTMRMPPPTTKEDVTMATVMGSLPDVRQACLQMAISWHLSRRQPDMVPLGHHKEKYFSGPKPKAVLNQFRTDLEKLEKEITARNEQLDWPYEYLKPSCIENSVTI
#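 Hydroperoxide product was detected by ferrous iron/xylenol orange as the 573 to 405 nm absorbance ratio. Arachidonic acid at 40 uM (final) was turned over for 30 min at room temperature by 150 nM human 12hLO, pH 7.0 Hepes buffer, after 15 min compound preincubation.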
# * = called active by the depositor; i = inactive; ? = inconclusive; nt = no result shown; ! = a repeat was not active; [ ] = remark or other dose. Unless noted, calls follow the shape of the dose curve; as a rule, active = well fitted curve in the direction sought with a large enough effect; inconclusive = small, poorly fitted or top-dose-only effect, or another doubt; inactive = no such curve, though single readings can be large; an effect the other way counts as inactive or inconclusive. Potency is read from the fitted curve at half-maximal effect.
SMILES,KB-V1 cytotox,KB-3-1 tox,MCF10A rerep,PINK1 modulator,SW480 rerep,12-LOX inh
Cc1cccc(N2CCN(c3nc4ccccc4n4cnnc34)CC2)c1C,i,i,?,2%,-14%,?
Cn1nc(C(=O)N2CCOCC2)cc1C(=O)Nc1cc(F)ccc1F,nt,nt,nt,nt,nt,-29%
COc1ccc(Br)cc1/C=N/Nc1cccc(C(=O)O)c1,i,i,25%,2%,-6%,?
O=c1n(-c2ccc(F)cc2F)nc2n1CCN(Cc1cccc3ccccc13)C2,nt,nt,nt,nt,nt,28µM*
O=C(CNc1ccccc1OC(F)F)N1CCNC1=O,nt,nt,nt,nt,nt,-8%
Cc1ccc(S(=O)(=O)c2cc3c(=O)n4ccccc4nc3n(C)c2=N)cc1,6.5µM*,i,?,4%,?,-24%
CN(C)c1ccc(C2CC(c3cccc(NS(C)(=O)=O)c3)=NN2C(=O)c2ccccc2)cc1 (centres undefined),i,i,-1%,0%,7%,28µM*
CN(Cc1nc2ccccc2c(=O)[nH]1)C(=O)c1cc(-c2ccc(Br)cc2)nc2ccccc12,15µM*,i,?,6%,21%,-23%
COc1ccc(NC(=O)c2sc(=O)n(Cc3ccc(F)c(Cl)c3)c2C)cc1OC,?,4.6µM*,nt,1%,nt,4%
COC(=O)CSc1cc(C(=O)c2nccn2C)c2ccccc2n1,i,i,7%,0%,15%[9.22 µM],?
OC1CCCN(c2ccc(-c3nc(-c4cccc(C(F)(F)F)c4)no3)cn2)C1 (centres undefined),nt,nt,nt,nt,nt,30%
CC(Oc1ccc(C#N)cc1)C(=O)N1CC=C(c2ccccc2)CC1 (centres undefined),13µM*,16µM*,16µM*,6%,?,-3%
COc1ccccc1C(C)NC(=O)CCC(=O)N1CCN(S(=O)(=O)c2ccc(Cl)cc2)CC1 (centres undefined),18µM*,?,4%,0%,8%,-6%
COC(=O)CNC(=O)c1ccc(CNC(=O)OC(C)(C)C)cc1,nt,nt,nt,nt,nt,20%
O=C1NC2(CCN(Cc3ccc(F)cc3)CC2)COc2ccccc21,nt,nt,nt,nt,nt,-7%[176 µM]
COc1ccc2c(C)nc(Nc3nc(C)cc(=O)[nH]3)nc2c1,nt,nt,nt,nt,nt,-1%
CCC(C)[C@H](NC(=O)Nc1ccc2c(c1)OCCO2)C(=O)O (some centres undefined),i,i,?,nt,18µM*,-1%
CCOC(=O)c1c(NC(=O)/C=C/C(=O)O)sc(C)c1-c1ccc(F)cc1,?,?,?,-3%,0%,9%
CC[C@H](c1ccc(O)cc1)[C@@H](CC)c1ccc(O)cc1,nt,nt,11µM*,nt,2%[20.6 µM],nt
CC(C)CN1C(=O)c2cccn2CC1C(=O)O (centres undefined),nt,nt,nt,nt,nt,23%
NC(=S)Cc1ccccc1Cl,i,i,0%,-1%,18µM*,0%
O=C(NC(=S)Nc1cccc(C(F)(F)F)c1)c1ccc2nonc2c1,i,i,?,17%,?,35µM*
CCN(C(=O)Cc1nc(-c2cccs2)oc1C)c1cccc(Br)c1,nt,nt,nt,nt,nt,2%
CSC1=N/C(=C\c2cc(C(C)(C)C)c(O)c(C(C)(C)C)c2)C(=O)S1,nt,nt,nt,nt,nt,-67%
O=C(NCc1ccco1)c1sc(=S)n2c1[nH]c(=O)c1ccccc12,21µM*,?,?,?,2%,16µM*
SMILES,KB-V1 cytotox,KB-3-1 tox,MCF10A rerep,PINK1 modulator,SW480 rerep,12-LOX inh
CCc1ccc(-c2csc(NC(=O)c3ccc4c(c3)NC(=O)C(C)S4)n2)cc1 (centres undefined),nt,nt,nt,nt,nt,-6%
O=C(Nc1ccc(OCC(F)(F)C(F)F)c(C(F)(F)F)c1)c1ccccc1,?,i,?,2%,-4%,-20%
O=C(O)CN1C(=O)/C(=C\c2cccc(OCc3ccc(F)cc3)c2)SC1=S,?,i,?,2%,-13%,50µM*
Cc1ccccc1C(=O)N1CCC2(CC1)OCC(C(=O)N1CCCC1)N2C(=O)c1ccc(F)cc1 (centres undefined),nt,nt,nt,nt,nt,84%
Cc1ccc(C(=O)c2oc3nc(C)cc(C)c3c2N)cc1,?,i,9.2µM*,2%[38.3 µM],?,0%
CCC(c1ccc(O)cc1)C(CC)c1ccc(O)cc1 (centres undefined),?,i,?,3%,?,?
CCOC(=O)N1CCC(NC(=O)c2cc(S(=O)(=O)N3CCc4ccccc43)cn2C)CC1,3.3µM*,?,0%,1%,-1%,0%
CCCCNc1c(-c2cccc(-c3ccc(OC)cc3)c2)nc2cc(C)ccn12,?,?,23µM*,?,?,?
Cn1ncc2c(N3CCC(Cc4ccccc4)CC3)ncnc21,4.6µM*,?,-10%,1%,3%,-2%
Nc1ncc(-c2nnnn2-c2ccc(Cl)cc2)c(-c2ccc(Cl)cc2)n1,6.5µM*,5.2µM*,?,2%,2.9µM*,0%
CCOc1cc(/C=C/C(=O)c2ccc(C)cc2)cc(Br)c1O,nt,nt,nt,nt,nt,40µM*
OCCNCc1cc(Br)ccc1OCc1ccc(Cl)cc1,9.2µM*,i,10%,2%,14%,-6%
CC1C=CCC2C(=O)N(c3cccc(C(=O)NCc4ccccc4)c3)C(=O)C12 (centres undefined),i,i,6%,0%,1%,32µM*
CCOc1ccc2[nH]c3c(N4CCc5ccccc5C4)ncnc3c2c1,12µM*,?,9.2µM*,8%,?,?
COc1cc2c(cc1OC)C(c1cc(Br)ccc1F)N(C(=O)CCl)CC2 (centres undefined),i,?,3.3µM*,-1%,14%,16µM*
O=C(/C=C/c1cccc([N+](=O)[O-])c1)c1ccco1,i,i,136%,2%,?,-6%
O=C(NC(NC(=S)Nc1c(Cl)cccc1Cl)C(Cl)(Cl)Cl)c1cccc([N+](=O)[O-])c1 (centres undefined),?,?,6.5µM*,28µM*,?,?
Cc1csc(NC(=O)CCc2ncc(-c3ccccc3)o2)n1,nt,nt,nt,nt,nt,14%
Cc1cc(C)cc(OCc2nc3ncc(Br)cc3[nH]2)c1,1µM*,1.3µM*,?,14%,5.2µM*,3%
COc1c2c(c3c(c1OC)c(=O)c1ccccc1n3C)OCO2,13µM*,i,10%,-4%,15%,-1%
CCC(=O)NCC1(c2ccccc2)CCCCC1,nt,nt,nt,nt,nt,13%
O=C1CC(c2ccccc2F)c2cc3c(cc2N1)CCC3 (centres undefined),13µM*,8.2µM*,-2%,17%[38.3 µM],-6%,22%
O=c1cc(-c2cccc(F)c2)oc2ccc(Cl)cc12,nt,nt,nt,nt,nt,8%
CCCC[C@H]1COCCS(=O)(=O)N1Cc1ccc(C)cc1,16µM*,16µM*,-1%,1%,-5%,-1%
Cc1c(Cl)cccc1-c1ccc(/C=N/n2cnnc2)o1,2.9µM*,?,6%,3%,?,?
CCOC(=O)CNC(=S)n1ncnc1N,i,i,-7%,-1%,5.8µM*,-12%
O=C(NC(=S)Nc1cccc(NC(=O)c2ccccc2)c1)c1cccc([N+](=O)[O-])c1,?,i,0%,1%,0%,28µM*

# Screening data as filed in PubChem.
